We go through 31 compounds from PubChem BioAssay (NCATS).

The structures appear in SMILES notation. Results filed as inconclusive are left out. A call without a number means that no potency is given here. Values without a mark were called inactive. The source made the active and inactive calls. Calls follow the shape of the dose curve; as a rule, active = well fitted inhibition curve with a large enough effect; inconclusive = small, poorly fitted or top-dose-only effect; inactive = flat fitted curve, though single readings scatter. Bridge positions count the residues as written; N and C are the ends. Square brackets hold non-standard residues; d marks the D form. Side chains are listed from the residue outwards. Peptide text beside a SMILES is read from it. * marks the point of attachment. Phg(4-OMe) = COc1ccc([C@H](N)C(=O)O)cc1; d(aIle) = CC[C@H](C)[C@@H](N)C(=O)O; d(aThr) = C[C@@H](O)[C@@H](N)C(=O)O; NMeF = CN[C@@H](Cc1ccccc1)C(=O)O; Isobutyryl = CC(C)C(=O)*
Potency is read from the fitted curve at half-maximal effect.

The subject of the test is NAD(P)H diaphorase (Clostridium kluyveri). Put plainly: Diaphorse counterscreen qHTS: Assay Interference Panel against the NCATS CANVASS Library (AID 1347362). The note with it: Diaphorase enzyme, resazurin to resorufin fluorescence; series mostly up to 57.5 µM. In short, it runs like this:
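Clostridium kluyveri diaphorase in PBS with 0.01% Tween-20 was preincubated 15 min at room temperature in the dark with compounds (11-point series). Resorufin fluorescence (ex 525/20, em 598/25) was read 5 min after adding resazurin/NADH.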
For orientation: The purpose of a counterscreen is to sort out artefacts and off-target activity.
For the compound `CC(C)=CCC[C@]12c3cc4c(cc3CC[C@@]1(C)[C@H](C)CC[C@@H]2O)[nH]c1ccccc14`, the Potency entry is “inactive”. For `C=C1CC[C@@H](Br)C(C)(C)[C@]12CC=C(C)C(=O)C2`, the Potency entry was “inactive”. In the case of `COc1cc(/C=C/C(=O)OC[C@@H](Cc2ccc(O)c(OC)c2)[C@@H](COC(=O)/C=C/c2ccc(O)c(OC)c2)Cc2ccc(O)c(OC)c2)ccc1O`, the Potency result was “inactive”. With `C=C[C@@]1(C)CC[C@@H]([C@H](C)C(=O)/C=C/C(C)(C)O)O1`, the Potency entry was “inactive”.

For `O=C1CC2OCC=C3CN4C5CC3C2[C@@H]2N1c1ccccc1[C@]52C[C@@H]4C1=C[C@H]2C3CC4N(CC[C@@]45c4ccccc4N(C1=O)[C@@H]25)C/C3=C/CO` (stereo partly specified), the Potency entry was “inactive”. The same measure, in the same setting: the entry for `C=C1CC[C@@H](O[C@H]2C[C@@](O)([C@H](C)NC(=O)c3[nH]c(C)c(Cl)c3Cl)[C@H](O)[C@@H](C)O2)[C@@H]2C=C[C@H](C)C(/C(O)=C3/C(=O)[C@H](C(C)C)N([C@@H]4O[C@H](C)[C@H](OC(N)=O)[C@H](OC(C)=O)[C@@H]4OC)C3=O)[C@@H]12` (stereo partly specified) is “inactive”; for `CC[C@H](C)[C@H]1NC(=O)[C@@H](NC(=O)C(C)C)[C@@H](C)OC(=O)[C@H](COC(=O)CNC(C)=O)NC(=O)[C@@H]([C@@H](C)O)NC(=O)[C@H](Cc2ccccc2)N(C)C(=O)[C@H](c2ccc(OC)cc2)NC1=O` (Isobutyryl-T[d(aIle)][Phg(4-OMe)][NMeF][d(aThr)]S([Gly-Ac]); ester 1-C) it is “inactive”; for `C=C(C)CC[C@H](Cc1c(O)cc(O)c2c1O[C@H](c1ccc(O)cc1)CC2=O)C(=C)C` it is “inactive”. The same measure, in the same setting: to `COc1c(O)cc2c(c1O)C(=O)c1c(coc1C)C2=O` belongs “inactive”; to `C[C@]12CC[C@]3(C1)[C@H](CC2=O)C[C@@H](OC(=O)c1ccccc1)[C@H]1[C@](C)(C(=O)O)CCC[C@@]13C`, “inactive”.

Turning to `C=C[C@](Cl)(CBr)CCC=C(C)C`, the Potency result is “inactive”. On to `CC(=O)O[C@H]1c2ccccc2-c2c3c(cc4c2[C@@H]1N(C(C)=O)CC4)OCO3`, for which the Potency result was “inactive”. Same read-out and setting: the entry for `C=CC(CCCCC)C1C(=O)NC(=O)C1C(=O)C1C2C(C)CC(C(=O)O)CC2CC1(O)C(=O)/C=C/C` (stereo unspecified) is “inactive”; for `C[C@]12CCC[C@](C)(C(=O)O)[C@@H]1CC[C@@]1(C)c3cocc3CC[C@H]21` it is “inactive”.

In the case of `COc1cc(C2OCC3C(c4ccc(O)c(OC)c4)OCC23)ccc1O` (stereo unspecified), the activity change, negative = inhibition is 1.68% [at 11.5 µM].

For `COc1cc(O)c(C(=O)[C@@H]2[C@H](CC=C(C)C)C(C)=CC[C@H]2c2ccccc2)c(O)c1`, the Potency entry was “inactive”. Same read-out and setting: to `C[n+]1cc2cc(C(N)=O)[nH]c3c(=N)c(Cl)c(N)c1c23` belongs 15.3 µM (active); to `COc1cc2c(c(O)c1O)C(=O)c1c(coc1C)C2=O`, 4.31 µM (active); to `CCC(=O)N[C@@H](C[C@H](C)C(Cl)(Cl)Cl)C(=O)N1C(=O)C=C(OC)[C@@H]1CC(C)C`, “inactive”.

Consider `C/C1=C/[C@@H](C)[C@H](O)[C@@H](O)/C=C/CC/C=C/C(=O)O[C@@H]1[C@H](C)C(=O)CCCC1CC(=O)NC(=O)C1`, for which the Potency entry is “inactive”.

On to `CN1CC[C@]2(c3cccc4c3N[C@H]3N(C)CC[C@@]43[C@]34CCN(C)[C@H]3Nc3ccccc34)c3ccccc3N[C@H]12`, for which the Potency entry was “inactive”.

With `CC[C@H]1[C@H](C)[C@H](c2cc(OC)c(OC)cc2OC)[C@@H](C)[C@H](c2cc(OC)c(OC)cc2OC)[C@@]12C=C(OC)C(=O)C=C2OC`, the Potency was 21.6 µM (active). Still for that read-out and setting: to `CC(=O)Oc1cc2c(c(OC(C)=O)c1C1CCc3cc(Cl)c(Cl)n31)C(=O)n1c-2cc(Cl)c1Cl` (stereo unspecified) belongs “inactive”. In the case of `COc1cc2c(cc1OC)[C@@H](c1ccc3c(c1)OCO3)C(C)C(C)C2=O` (stereo partly specified), the Potency result is “inactive”. As for `C/C=C(/C)c1c(Cl)c(O)c(C)c2c1Oc1c(Cl)c(O)c(Cl)c(C)c1C(=O)O2`, the Potency entry was “inactive”.

For the compound `CC(C)C[C@@H]1c2c(O)c(C=O)c(O)c(C=O)c2O[C@]2(C)C=C[C@@H](C(C)C)C[C@H]12`, the Potency entry was “inactive”.

On to `C/C=C(/C)c1cc(O)c(C)c2c1Oc1cc(O)cc(C)c1C(=O)O2`, for which the Potency result was “inactive”. Same read-out and setting: the entry for `CC(C)[C@]12CC[C@@]3(C)[C@H](C)CC[C@H](O)[C@@]3(CC1)c1cc3c(cc12)[nH]c1ccccc13` is “inactive”; for `C[C@H]1C=C[C@H]2CCCC[C@@H]2[C@H]1C(=O)[C@H]1CC2=C(C(=O)O)CCN2C1=O` it is “inactive”. The same measure, in the same setting: to `COC12OC1(C13OC1(OC)C(=O)c1cc4cc(C)oc(=O)c4c(O)c1C3O)C(O)c1c(cc3cc(C)oc(=O)c3c1O)C2=O` (stereo unspecified) belongs “inactive”; to `CO[C@H]1[C@@H](OC(=O)/C(C)=C\[C@@H]2O[C@@H]2[C@H]2O[C@H]2C)[C@H](O)[C@H](OCC23C[C@@H]4[C@H](C)CC[C@H]4C4(C=O)CC2C=C(C(C)C)C34C(=O)O)O[C@@H]1C` (stereo partly specified), “inactive”.
